# Data: PubChem BioAssay AID1946 (Johns Hopkins Ion Channel Center, 2009)
# The campaign covered roughly 2,400 compounds. About 180 (7.5%) were called active. What follows is part of a selection rich in actives, with near analogues and random picks from the rest. Values without a mark were called inactive.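 The calls were made as follows: active = readout below zero, meaning a drop past 3 SD under the dofetilide-free negative control mean; inactive = the rest.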
# Biological target: Potassium voltage-gated channel subfamily KQT member 2 (Rattus norvegicus) (UniProt O88943)
# Sequence (O88943 whole entry, looked up): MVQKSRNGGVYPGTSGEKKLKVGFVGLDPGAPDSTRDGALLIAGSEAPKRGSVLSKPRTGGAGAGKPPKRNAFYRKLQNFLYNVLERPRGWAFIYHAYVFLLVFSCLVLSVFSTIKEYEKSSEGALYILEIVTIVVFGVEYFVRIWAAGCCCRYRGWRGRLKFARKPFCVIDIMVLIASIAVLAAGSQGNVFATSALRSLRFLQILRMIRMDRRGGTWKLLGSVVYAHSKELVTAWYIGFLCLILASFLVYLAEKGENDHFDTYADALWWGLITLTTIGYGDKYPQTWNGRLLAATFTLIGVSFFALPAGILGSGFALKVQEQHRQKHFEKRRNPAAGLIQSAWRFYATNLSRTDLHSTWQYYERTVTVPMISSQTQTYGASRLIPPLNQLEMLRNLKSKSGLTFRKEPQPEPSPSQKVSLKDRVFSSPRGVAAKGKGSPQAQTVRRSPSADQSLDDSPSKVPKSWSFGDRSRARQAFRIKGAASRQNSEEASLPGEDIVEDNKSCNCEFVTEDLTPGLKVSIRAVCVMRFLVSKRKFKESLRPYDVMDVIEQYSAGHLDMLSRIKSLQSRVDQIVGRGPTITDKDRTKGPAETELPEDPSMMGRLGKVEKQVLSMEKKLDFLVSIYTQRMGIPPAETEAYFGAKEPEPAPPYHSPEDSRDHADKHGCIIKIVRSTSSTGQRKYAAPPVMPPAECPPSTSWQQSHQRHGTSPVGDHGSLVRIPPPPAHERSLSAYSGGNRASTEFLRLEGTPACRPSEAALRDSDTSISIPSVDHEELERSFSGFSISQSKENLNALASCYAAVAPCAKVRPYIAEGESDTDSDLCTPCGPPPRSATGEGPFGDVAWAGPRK
# Assay: KCNQ2 blockade in CHO cells – cell-based, FluxOR thallium flux, counter-screen for hERG block protector project, confirmation (AID 1946)
# Settings: FluxOR thallium flux fluorescence, at 10 µM, hits give low values, zero marks the 3-SD hit cutoff
row,SMILES,activity change vs negative control
1,CCc1c(C)sc(NC(=O)CN2CCN(C(=O)c3ccco3)CC2)c1C(=O)OC,44.4%
2,COc1ccc(NC(=O)CN2C(=O)S/C(=C/c3cccn3-c3ccc(C(=O)O)cc3)C2=O)cc1,1%
3,CCCn1nnnc1NC(=O)c1cc(Cl)ccc1Cl,-2% (active)
4,CCOC(=O)c1c(NS(C)(=O)=O)sc2c1CCC(C)C2 (stereo not drawn),40.9%
5,COc1ccccc1NC(=O)C(=O)NNC(=O)c1ccco1,47.8%
6,Cc1nn(C)c(C(=O)NC(=S)Nc2ccccc2Br)c1Cl,41.3%
7,Cc1cc(C)cc(NC(=O)CSc2nnc(CN3CCOCC3)n2C)c1,48.6%
8,COC(=O)c1ccc(CSc2ncnc3sc(C)c(C)c23)o1,23%
9,CC(C)COn1c(=S)[nH]c2ccccc2c1=O,34.7%
10,O=C(NC(=S)Nc1cccc(Cl)c1N1CCCCC1)c1cccs1,1.9%
11,COC(=O)CSc1nnc(COc2ccc3ccccc3c2)o1,11.8%
12,O=c1c(O)c(-c2ccc3c(c2)OCO3)oc2ccccc12,35%
13,O=C(COc1ccc(Cl)cc1Cl)NC(=S)Nc1ccccc1C(=O)O,10.9%
14,Cc1ccc(-c2nc3c(Cl)cc(Cl)cc3c(=O)n2O)cc1,164%
15,CCOC(=O)N1CCC(N2C(=O)c3ccccc3C2Nc2cccnc2)CC1 (stereo not drawn),27.6%
16,Cc1ccc(S(=O)(=O)N(C)C)cc1NC(=S)NC(C)CCCC(C)C (stereo not drawn),-2.5% (active)
17,Cc1cccc(NC(=S)NC(=O)c2ccc(Br)o2)c1C,27.3%
18,COC(=O)c1ccc(/C=C/c2ccc3cccc(OC)c3n2)cc1,-0.2% (active)
19,CCOC(=O)c1sc(NC(=S)NC(=O)c2cccc(OC)c2)nc1C,28.4%
20,CCOC(=O)CSc1nnc(NC(=O)c2ccc3c(c2)OCO3)s1,5.6%
21,CCCCNC(=S)NC(=O)c1ccc([N+](=O)[O-])cc1,46.5%
22,CC(=O)c1c(NC(=O)c2ccccc2)[nH]c(-c2ccccc2)nc1=S,30.6%
23,Cc1ccccc1Cn1nc(C)c(NC(=O)c2ccccc2)c1C,73%
24,C/C(=N\Nc1nc(C)c(C)s1)c1ccc([N+](=O)[O-])cc1,31.5%
25,O=C(/C=C/Nc1ccc(F)cc1)c1ccco1,12.2%
26,Cc1sc2ncnc(SCC(=O)c3ccc(O)cc3O)c2c1C,24.3%

row,SMILES,activity change vs negative control
1,COc1ccc(C(=O)NC(=S)N2CCC(C)CC2)cc1Br,74.7%
2,CCC(=O)N1CCN(c2nc(CC)nc3sc4c(c23)CCCC4)CC1,-20.7% (active)
3,COc1ccccc1NC(=O)C1CCCN1C(=O)NCc1ccccc1 (stereo not drawn),-1.2% (active)
4,Cc1nc(NCCc2ccc(S(N)(=O)=O)cc2)c2c(C)c(C)sc2n1,15.2%
5,COc1cccc(C(=O)NNC(=O)C(=O)Nc2ccc(OC)cc2OC)c1,52.6%
6,O=C(COc1ccc(C(=O)c2ccccc2)cc1)Nc1cccnc1,-20.5% (active)
7,CCC1CCCCN1C(=S)NC(=O)c1cccc([N+](=O)[O-])c1 (stereo not drawn),55.4%
8,O=C(NC(=S)Nc1ccccc1N1CCCC1)c1cccs1,14.1%
9,C[n+]1ccccc1/C=C/c1ccc(C#N)cc1,17.3%
10,COc1ccc(C(=O)NC2CC3CCCC(C2)N3Cc2ccccc2)cc1 (stereo not drawn),3.9%
11,Cc1ccc(C(=O)NC(=S)N(C)Cc2ccccc2)cc1,28.6%
12,C=CCn1c(=S)[nH]c2sc3c(c2c1=O)CCCC3,60.7%
13,CN1C(=O)c2ccc(C(=O)NCc3ccccc3)cc2C1=O,10.5%
14,O=C(NC(=S)N(CCCCO)C1CCCCC1)c1sc2ccccc2c1Cl,53.8%
15,COc1ccc(CCNC(=O)C(=O)Nc2ccc3c(c2)OCO3)cc1OC,8.8%
16,C=CCn1c(N2CCCCCC2)nc2c1c(=O)n(C)c(=O)n2C,15.6%
17,O=C(CCc1ccccc1)Nc1nnc(-c2ccccn2)o1,-2.9% (active)
18,O=C(NC(=S)Nc1ccccc1)c1ccc(Br)o1,34.7%
19,CC(=O)Nc1ccc(S(=O)(=O)N2CCC(C(=O)O)CC2)cc1,-3% (active)
20,COc1ccc(OC)c(S(=O)(=O)Nc2ccc(O)c3ccccc23)c1,1.4%
21,Cc1ccc(S(=O)(=O)Nc2ccc(O)c3ccccc23)c(C)c1,-3.3% (active)
22,Cc1[nH]n2c(=O)cc(C(C)(C)C)nc2c1-c1ccccc1,38.2%
23,COCCCn1c(=S)[nH]c2c(sc3ccccc32)c1=O,12.3%
24,c1ccc(-c2n[nH]c(-c3ccccn3)n2)cc1,20.5%
25,O=C1C=C(Nc2cccc3cccnc23)c2ccccc2C1=O,14.9%
26,Cc1ccccc1C(=O)c1cn[nH]c1-c1ccccc1O,-4.7% (active)

row,SMILES,activity change vs negative control
1,CCN(CC)c1ccc(NC(=S)NC(=O)c2ccco2)cc1,67.2%
2,O=C(NC(=S)N1CCCc2ccccc21)c1ccccc1,21.6%
3,Cc1ccc(-c2nc3ccc(Cl)cc3c(=O)n2O)cc1,118%
4,Cc1ccc(C(=O)Nc2nc3ccccc3c(=O)s2)cc1,22.4%
5,C=CCNC(=S)Nc1sc2c(c1C(=O)OCC)CC(C)(CC)OC2 (stereo not drawn),38.9%
6,CCCOc1ccc(CN(CCC#N)C(=S)NC(=O)c2ccccc2)cc1,35.1%
7,COc1ccc(C(=O)NNC(=O)C(=O)Nc2ccc(C)cc2)cc1,36.9%
8,C=CCc1cccc(C2Nc3ccccc3C(=O)N2O)c1O (stereo not drawn),19%
9,COc1ccc(C(=O)N2CCN(Cc3ccc4c(c3)OCO4)CC2)cc1[N+](=O)[O-],4.4%
10,O=C(CCN1C(=O)/C(=C/c2cccs2)SC1=S)Nc1cccc(C(=O)O)c1,5.2%
11,O=c1c2cc(Cl)ccc2nc(-c2ccc([N+](=O)[O-])cc2)n1O,54.4%
12,CC(C)CCNC(=O)CCc1nnc(Cc2c[nH]c3ccccc23)o1,-0.6% (active)
13,COc1cc(C2NC(=O)NC(C)=C2C(=O)OCC2CCCCC2)ccc1O (stereo not drawn),7.4%
14,CCSc1nc(=S)cc(C)[nH]1,78.1%
15,C=CCn1c(=S)[nH]c2cc(-c3ccccc3)sc2c1=O,17.5%
16,O=C(NC(=S)NCCC1=CCCCC1)c1ccco1,66.4%
17,CCOC(=O)Cc1csc(NC(=S)NC(=O)C(C)(C)C)n1,28.2%
18,CC1=CC(=O)C(C(C)C)=CC1=NC(=O)c1ccc(C)cc1,-1% (active)
19,O=C(COc1ccc(Br)cc1Cl)NC(=S)N1CCc2ccccc21,9.4%
20,Cc1cccc(N2CCN(C(=O)CNC(=O)c3cccc([N+](=O)[O-])c3)CC2)c1C,1.9%
21,COc1ccc(-n2c(=S)[nH]c3ccccc3c2=S)cc1,22.2%
22,COc1ccc(-n2nc(C)cc2Nc2ccccc2C(=O)O)cc1,43.7%
23,Cc1nn(C)c(C(=O)NC(=S)Nc2ccc([N+](=O)[O-])cc2)c1Cl,29.3%
24,CCc1ccc(C(C)NC(=O)c2ccc(F)cc2)cc1 (stereo not drawn),43.4%
25,CCOC(=O)c1nnn(CC(=O)Nc2ccccc2OC)c1C(=O)OCC,7.9%
26,COc1cccc(OC)c1OCCOCCN1CCN(C)CC1,6.8%

row,SMILES,activity change vs negative control
1,O=[N+]([O-])c1ccc(S(=O)(=O)Nc2ccc(S(=O)(=O)N3CCCC3)cc2)cc1,-0.3% (active)
2,CN(C)S(=O)(=O)c1cccc(C(=O)Nc2cccnc2)c1,8%
3,CCCCC(=O)Nc1ccc(NCc2ccc(C)s2)cc1,66.2%
4,CCn1nnnc1SCC(=O)N1c2ccccc2Sc2ccccc21,5.3%
5,COc1ccc(/C=C2\SC(=N)N(c3nccs3)C2=O)cc1OC,6.8%
6,CSc1ccc(S(=O)(=O)N2CCC(C(=O)Nc3ccccc3C(F)(F)F)CC2)cc1,-0.2% (active)
7,O=C(CNC(=O)c1ccccc1)NCc1ccc(Cl)cc1,10.8%
8,Cc1cc(C)cc(OCc2nnc(SCC(=O)Nc3ccccc3)o2)c1,-2.3% (active)
9,Cn1ncc2c(NNC(=O)c3ccc(O)cc3)ncnc21,-3.1% (active)
10,CCCN1C(=O)/C(=C/c2ccc3c(c2)OCO3)NC1=S,19.4%
11,COCCn1c(SCC(=O)Nc2cc(C)cc(C)c2)nc2ccccc2c1=O,12%
12,COC(=O)Cn1c(=O)c(=O)n(CC(=O)OC)c2ccccc21,-3.8% (active)
13,Cc1cc([N+](=O)[O-])ccc1-c1ccc(C2Nc3ccccc3C(=O)N2O)o1 (stereo not drawn),24.1%
14,CC(C)(C)c1ccc(C(=O)NC(=S)N2CCCCCC2)cc1,40.6%
15,CS(=O)(=O)N(Cc1ccccc1)c1ccc(C(=O)Nc2ccc(C(N)=O)cc2)cc1,4.2%
16,COc1ccc([N+](=O)[O-])cc1N(CC(=O)NCc1ccco1)S(C)(=O)=O,9.4%
17,COc1ccc(/C=C2\SC(c3ccc(C)cc3)=NC2=O)cc1OC,-3.2% (active)
18,Cc1cc(C)c2nc(NC(=O)CN3C(=O)NC4(CCCC4)C3=O)sc2c1,18.8%
19,Cc1ccc(C2c3c(-c4ccccc4O)n[nH]c3C(=O)N2Cc2ccncc2)cc1 (stereo not drawn),10.7%
20,OC(CNCCc1ccc(C(F)(F)F)cc1)COc1cccc2ccccc12 (stereo not drawn),-18.2% (active)
21,Cc1ccc(C(C#N)c2ccc3c(C(F)(F)F)cc(C(F)(F)F)nc3n2)cc1 (stereo not drawn),17.2%
22,O=C(NC(=S)N1CCN(c2ccccc2)CC1)c1ccccc1,33.2%
23,O=C(NCc1cccs1)C1CCC(CNS(=O)(=O)c2cccs2)CC1 (stereo not drawn),-0.3% (active)
24,CCCCC1(O)CC(C(F)(F)F)=NN1C(=O)COc1ccccc1 (stereo not drawn),-7.8% (active)
25,CCOc1cc(N2CCOCC2)c(OCC)cc1NC(=O)Cn1nc(C)c([N+](=O)[O-])c1C,12.9%
